Measurements from PMC12820563, “FoxP3 forms a head-to-head dimer in vivo and stabilizes its multimerization on adjacent microsatellites”.
The full ranking holds about 16,000 sequences; the median of “rpm ratio (pull-down/input)” is about 0.94, and the highest 2% start at about 1.7. For the sample, the highest values were picked, then their nearest neighbours and some sequences at random.

Biological target: T1, MBP-FoxP1dN (Mus musculus, UniProt P58462 326-579)
T1 sequence: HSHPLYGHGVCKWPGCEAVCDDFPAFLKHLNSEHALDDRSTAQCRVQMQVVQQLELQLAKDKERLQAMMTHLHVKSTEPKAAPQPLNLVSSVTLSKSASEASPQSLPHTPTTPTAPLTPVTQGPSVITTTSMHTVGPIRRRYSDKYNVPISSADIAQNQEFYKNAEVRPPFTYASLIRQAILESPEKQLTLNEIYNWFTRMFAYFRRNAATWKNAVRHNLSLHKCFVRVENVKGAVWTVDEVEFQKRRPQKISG
Test: PD-seq (MBP pull-down with sequencing); 20 mM Tris-HCl pH 7.5, 100 mM NaCl, 1.5 mM MgCl2, 0.4 uM protein, 0.1 uM dsDNA library, 30 min, room temperature, amylose pull-down; high values mean tight binding
Settings: protein: recombinant; tags: His6-MBP; chain copies: 2; dsDNA, one strand shown
In short: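 The N-terminus-lacking fragment of mouse FoxP3 or FoxP1 carried a His6-MBP tag and was expressed in E. coli. At 0.4 µM it was incubated with 0.1 µM Klenow-filled degenerate double-stranded DNA library for 30 min at room temperature in Tris pH 7.5 buffer with NaCl and MgCl2, and complexes were caught on amylose resin, washed three times, released with proteinase K, PCR-barcoded and Illumina-sequenced. Binding is reads-per-million enrichment of pull-down over input with replicates pooled.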

| Sequence | binding signal |
| --- | --- |
| GATGATTGTTCTCCCAGCTGATGAATTTTTGTACTCGAGTAAACAAATTTTCCTAATCTTTCTGTTCAAGCGCCATCTAC | 1.14 RPM ratio (pull-down/input) |
| GATGATTGTTCTCCCAGCTGATGAATTGTCCTCCTCGAGTAAACAAATTTTCCTAATCTTTCTGTTCAAGCGCCATCTAC | 1.03 RPM ratio (pull-down/input) |
| GATGATTGTTCTCCCAGCTGATGAATTTTTGTTATCGAGTAAACAAATTTTCCTAATCTTTCTGTTCAAGCGCCATCTAC | 2.35 RPM ratio (pull-down/input) |
| GATGATTGTTCTCCCAGCTGATGAATTAATCTAATCGAGTAAACAAATTTTCCTAATCTTTCTGTTCAAGCGCCATCTAC | 1.1 RPM ratio (pull-down/input) |
| GATGATTGTTCTCCCAGCTGATGAATTTTGTTGCTCGAGTAAACAAATTTTCCTAATCTTTCTGTTCAAGCGCCATCTAC | 1.79 RPM ratio (pull-down/input) |
| GATGATTGTTCTCCCAGCTGATGAATTCCGTACCTCGAGTAAACAAATTTTCCTAATCTTTCTGTTCAAGCGCCATCTAC | 0.829 RPM ratio (pull-down/input) |
| GATGATTGTTCTCCCAGCTGATGAATTCTGACTTTCGAGTAAACAAATTTTCCTAATCTTTCTGTTCAAGCGCCATCTAC | 0.897 RPM ratio (pull-down/input) |
| GATGATTGTTCTCCCAGCTGATGAATTTATCTAATCGAGTAAACAAATTTTCCTAATCTTTCTGTTCAAGCGCCATCTAC | 1.32 RPM ratio (pull-down/input) |
| GATGATTGTTCTCCCAGCTGATGAATTATGATATTCGAGTAAACAAATTTTCCTAATCTTTCTGTTCAAGCGCCATCTAC | 1.24 RPM ratio (pull-down/input) |
| GATGATTGTTCTCCCAGCTGATGAATTTCTGTCGTCGAGTAAACAAATTTTCCTAATCTTTCTGTTCAAGCGCCATCTAC | 0.96 RPM ratio (pull-down/input) |
| GATGATTGTTCTCCCAGCTGATGAATTCTATTAGTCGAGTAAACAAATTTTCCTAATCTTTCTGTTCAAGCGCCATCTAC | 1.14 RPM ratio (pull-down/input) |
| GATGATTGTTCTCCCAGCTGATGAATTGTATTTGTCGAGTAAACAAATTTTCCTAATCTTTCTGTTCAAGCGCCATCTAC | 2.5 RPM ratio (pull-down/input) |
| GATGATTGTTCTCCCAGCTGATGAATTCTTTTTGTCGAGTAAACAAATTTTCCTAATCTTTCTGTTCAAGCGCCATCTAC | 0.964 RPM ratio (pull-down/input) |
| GATGATTGTTCTCCCAGCTGATGAATTTTTTGTCTCGAGTAAACAAATTTTCCTAATCTTTCTGTTCAAGCGCCATCTAC | 0.905 RPM ratio (pull-down/input) |
| GATGATTGTTCTCCCAGCTGATGAATTTGACACATCGAGTAAACAAATTTTCCTAATCTTTCTGTTCAAGCGCCATCTAC | 0.966 RPM ratio (pull-down/input) |
| GATGATTGTTCTCCCAGCTGATGAATTACATAAATCGAGTAAACAAATTTTCCTAATCTTTCTGTTCAAGCGCCATCTAC | 1.64 RPM ratio (pull-down/input) |

| Sequence | binding signal |
| --- | --- |
| GATGATTGTTCTCCCAGCTGATGAATTGCTGATGTCGAGTAAACAAATTTTCCTAATCTTTCTGTTCAAGCGCCATCTAC | 1.22 RPM ratio (pull-down/input) |
| GATGATTGTTCTCCCAGCTGATGAATTCAGAAACTCGAGTAAACAAATTTTCCTAATCTTTCTGTTCAAGCGCCATCTAC | 0.844 RPM ratio (pull-down/input) |
| GATGATTGTTCTCCCAGCTGATGAATTACTAAAATCGAGTAAACAAATTTTCCTAATCTTTCTGTTCAAGCGCCATCTAC | 1.34 RPM ratio (pull-down/input) |
| GATGATTGTTCTCCCAGCTGATGAATTCAACTAGTCGAGTAAACAAATTTTCCTAATCTTTCTGTTCAAGCGCCATCTAC | 0.877 RPM ratio (pull-down/input) |
| GATGATTGTTCTCCCAGCTGATGAATTTCGAATCTCGAGTAAACAAATTTTCCTAATCTTTCTGTTCAAGCGCCATCTAC | 0.83 RPM ratio (pull-down/input) |
| GATGATTGTTCTCCCAGCTGATGAATTATTATCATCGAGTAAACAAATTTTCCTAATCTTTCTGTTCAAGCGCCATCTAC | 1.38 RPM ratio (pull-down/input) |
| GATGATTGTTCTCCCAGCTGATGAATTATATTCCTCGAGTAAACAAATTTTCCTAATCTTTCTGTTCAAGCGCCATCTAC | 0.968 RPM ratio (pull-down/input) |
| GATGATTGTTCTCCCAGCTGATGAATTTTTAGTATCGAGTAAACAAATTTTCCTAATCTTTCTGTTCAAGCGCCATCTAC | 1.02 RPM ratio (pull-down/input) |
| GATGATTGTTCTCCCAGCTGATGAATTATTCCTGTCGAGTAAACAAATTTTCCTAATCTTTCTGTTCAAGCGCCATCTAC | 0.964 RPM ratio (pull-down/input) |
| GATGATTGTTCTCCCAGCTGATGAATTTCGCAGGTCGAGTAAACAAATTTTCCTAATCTTTCTGTTCAAGCGCCATCTAC | 0.789 RPM ratio (pull-down/input) |
| GATGATTGTTCTCCCAGCTGATGAATTCACCTACTCGAGTAAACAAATTTTCCTAATCTTTCTGTTCAAGCGCCATCTAC | 0.921 RPM ratio (pull-down/input) |
| GATGATTGTTCTCCCAGCTGATGAATTTTTTGCCTCGAGTAAACAAATTTTCCTAATCTTTCTGTTCAAGCGCCATCTAC | 0.956 RPM ratio (pull-down/input) |
| GATGATTGTTCTCCCAGCTGATGAATTTCCGGAATCGAGTAAACAAATTTTCCTAATCTTTCTGTTCAAGCGCCATCTAC | 0.872 RPM ratio (pull-down/input) |
| GATGATTGTTCTCCCAGCTGATGAATTGTTTGCGTCGAGTAAACAAATTTTCCTAATCTTTCTGTTCAAGCGCCATCTAC | 2.27 RPM ratio (pull-down/input) |
| GATGATTGTTCTCCCAGCTGATGAATTCTTTGTGTCGAGTAAACAAATTTTCCTAATCTTTCTGTTCAAGCGCCATCTAC | 1.06 RPM ratio (pull-down/input) |
